30 compounds from PubChem BioAssay AID1006 (Sanford-Burnham Center for Chemical Genomics, 2008) can be followed below.

Out of some 200,000 compounds screened, about 3,000 (1.5%) were called active. The list comes from a sample in which actives are over-represented; it also holds similar structures and randomly drawn compounds. Values without a mark were called inactive.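 The calls were made as follows: active = inhibition above about 50% when tested at 10 µM (limit read from the data); inactive = the rest.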

Sequence of Luciferin 4-monooxygenase (Photinus pyralis) (P08659 whole entry, looked up): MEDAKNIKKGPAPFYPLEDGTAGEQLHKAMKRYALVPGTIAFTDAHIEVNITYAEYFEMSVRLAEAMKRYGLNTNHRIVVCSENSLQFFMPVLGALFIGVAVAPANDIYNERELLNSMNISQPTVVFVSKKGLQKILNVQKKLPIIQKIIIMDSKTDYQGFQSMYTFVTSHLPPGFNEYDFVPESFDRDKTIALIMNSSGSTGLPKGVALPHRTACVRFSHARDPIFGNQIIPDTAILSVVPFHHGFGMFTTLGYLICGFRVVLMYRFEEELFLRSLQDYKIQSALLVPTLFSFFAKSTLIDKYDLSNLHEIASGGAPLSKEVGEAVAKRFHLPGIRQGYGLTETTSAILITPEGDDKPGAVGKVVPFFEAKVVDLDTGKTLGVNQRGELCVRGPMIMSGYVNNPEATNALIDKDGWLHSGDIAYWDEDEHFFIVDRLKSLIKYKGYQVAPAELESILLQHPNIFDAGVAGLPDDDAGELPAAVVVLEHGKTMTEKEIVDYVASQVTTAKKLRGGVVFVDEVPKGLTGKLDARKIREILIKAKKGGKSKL

The assay has as its target Luciferin 4-monooxygenase (Photinus pyralis) (UniProt P08659). Kind of assay: firefly luciferase enzyme inhibitors, primary screen, artefact control for luciferase-based inhibitor screens, biochemical, luminescence, ATPLite (AID 1006). The settings on record: 10 min, at 10 µM, active compounds read high. (ATP-based viability assays read luminescence as a measure of living cells.)
As a reminder, the inhibition is the drop in the measured response relative to a control, in per cent. As for `C[C@@H]1CC[C@]2(O[C@@H](CCO)C[C@H](O)[C@H]2O)O1`, the inhibition is -2.6%.
As to `CCN(CC)C(=O)c1ccc(O)c(OC)c1`, the inhibition is -4%.
With `Cc1ccnc(NC(=O)c2ccoc2C)c1`, the inhibition was 18.1%.
To `O=C(O)c1ccc(N/N=C/c2cn(-c3ccccc3)nc2-c2cccs2)cc1` belongs 92.2% (active); to `CCc1nnc(NC(=O)c2cccs2)s1`, 6.9%.
Consider `COc1ccc(OC)c(S(=O)(=O)Nc2cccc(-c3ccc4nncn4n3)c2)c1`, for which the inhibition is -2.6%.
As for `O=c1[nH]c(CN2CCOCC2)nc2cc(Cl)ccc12`, the inhibition was -3.5%.
To `CN1CCN(c2ccc(NC(=O)c3ccc4c(c3)OCCO4)cc2Cl)CC1` belongs 51.8% (active); to `CN(C)/N=C/c1cn(-c2ccccc2)nc1-c1cccnc1`, 5.7%.
To `CSCCC(Nc1nc2ccccc2s1)C(=O)O` (stereo not given) belongs -2%; to `C/C(=N\Nc1nc2ccccc2[nH]1)c1cccs1`, 73.6% (active).
To `OC(CNCc1ccc(Cl)c(Cl)c1)c1ccccc1` (stereo not given) belongs -8.3%; to `O=C(Nc1nnc(Cc2ccc(Cl)cc2)s1)c1cccnc1`, 7.5%.
`CCC(C)c1ccc(NC(=S)NCc2ccccn2)cc1` (stereo not given): the inhibition was -3.2%.
To `Cc1cccc(NC(=O)CN2C(=O)c3ccccc3C2=O)c1C` belongs -4%; to `O=C(NCC1CCCO1)C1CCN(C2CCN(C(=O)C3CCCCC3)CC2)CC1` (stereo not given), -6.8%; to `Cc1cc(C(=O)COC(=O)CCCN2C(=O)c3ccccc3C2=O)c(C)n1C`, 8.4%.
To `Cc1ccc2cc3cc(C(=O)N4CCCCCC4)oc3nc2c1` belongs 69.5% (active); to `N/C(=N\OC(=O)CCc1ccccc1)c1cccnc1`, 14.6%.
For `CC(C)(c1ccccc1)c1ccc(OCCN)cc1` the value was -11.4%; for `Cc1ccc2[nH]c(C(=O)O)c(NC(=O)c3ccccc3[N+](=O)[O-])c2c1`, -4.8%; for `CC1CCN(C(=S)c2ccc(-c3ccc(Cl)cc3Cl)o2)CC1`, 3.9%.
Regarding `CCOc1ccc(-n2cnnn2)cc1S(=O)(=O)N1CCC(C)CC1C` (stereo not given), the inhibition is -3.6%.
For `COc1ccc(-c2cn3ccsc3n2)cc1` the value was 81.3% (active).
To `CCCOC(=O)c1[nH]c2c(c1C)C(=O)CC(c1cc(OC)c(OC)c(OC)c1)C2` (stereo not given) belongs -2.3%; to `CC(=O)Nc1ccc(S(=O)(=O)NC2(C(F)(F)F)C(=O)NC(C)=C2C#N)cc1` (stereo not given), -5.9%; to `Cc1ccccc1N/N=C/c1ccc(N2CCOCC2)cc1`, -3.5%.
On to `O=C(CC1CCCCC1)NCc1ccc(F)cc1`, for which the inhibition was -3.7%.
To `Cc1cc(/C=N/NC(=O)c2cccnc2)c(C)n1CC(C)C` belongs 63.5% (active); to `COc1ccc(C(=S)Nc2ccccc2)cc1`, 8.7%.
